ClpP mod: qHTS Assay for Activators of ClpP; AID 651965, 2013; 340,000 tested, 1.9% active; purified B. subtilis ClpP, FRET peptide cleavage, 20 min; Potency, µM (highest dose often 57.5 µM), without a hit: at the highest dose activity change, negative = active; ATP-dependent Clp protease proteolytic subunit (Bacillus subtilis (strain 168)), P80244; active means well fitted falling curve with a large enough effect; inconclusive means small, poorly fitted or top-dose-only effect; inactive means no such curve, though single readings can be large or run the other way; further: potency means the concentration at half of the fitted maximal effect; the source files actives as falling curves though it sought activators and does not explain the sign; nearly all actives have a fitted effect of over 65% in size
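Purified B. subtilis ClpP, 10 microg/mL final in Tris/HCl pH8 with KCl, BSA, glycerol and Tween-20, cleaved an Abz/nitrotyrosine-quenched decapeptide. Fluorescence (ex 320, em 430) was read at 0 and 20 min at room temperature. Delta was normalized to 5.8 microM ADEP and DMSO/no-enzyme controls.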
IL-1B inflam inh: qHTS for Inhibitors of Inflammasome Signaling: IL-1-beta AlphaLISA Primary Screen; THP-1 LPS/ATP IL-1B secretion, AlphaLISA, 16 h; hits give low values; AID 743279, 2014; 360,000 tested, 4.7% active; activity change, % at 57.5 µM; in the data active means activity change below about -50%; inconclusive means mostly about -30% to -49%; further: on the % scale 0 is the no-effect control and ±100 the full control effect
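THP-1 cells pretreated 1 hr with compounds (up to 57.5 uM final), then stimulated with LPS (250 ng/mL final) plus ATP (1.25 mM final); secreted IL-1B measured by AlphaLISA after 16 hr, decreased signal indicating inhibition.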
DRD3 agonist: qHTS of D3 Dopamine Receptor Agonist: qHTS; D3R DiscoveRx beta-arrestin cells, luminescence, 90 min; D(3) dopamine receptor (Homo sapiens), P35462; max activation, %; 410,000 tested, 0.58% active; AID 652048, 2013; in the data active means max activation above about 30%; further: 0% is about no effect
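Agonist-mode cell screen: cells plated at 1500/well and incubated overnight at 37 °C, then exposed to library compounds for 90 min at 37 °C. Detection reagent was added for 30–60 min at room temperature, and luminescence was read.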
DT40 TDP1 no CPT: qHTS for Inhibitors of human tyrosyl-DNA phosphodiesterase 1 (TDP1): qHTS in cells in absence of CPT; 420,000 tested, 15% active; DT40 Tdp1-/- hTDP1 cells, no CPT, ATP luminescence, 48 h; Potency, µM (doses to about 46.2 µM), without a hit: at the top dose activity change, negative = growth inhibition, most hits filed as inhibitors; AID 686978, 2013; further: potency means the concentration at half of the fitted maximal effect; on the % scale 0 is the no-effect control and ±100 the full control effect; nearly all actives have a fitted effect of over 55% in size
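Camptothecin absent (DMSO only). Human TDP1-complemented DT40 knockout cells, 400 cells/well, 37 °C for minimum 48 hr; ATP measured via CellTiter-Glo, 30 min dark incubation, luminescence.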
D3 antag: qHTS of D3 Dopamine Receptor Antagonist: qHTS | 360,000 tested, 2.5% active | D3R cells, DiscoveRx beta-arrestin luminescence, antagonist mode; hits give low values | D(3) dopamine receptor (Homo sapiens), P35462 | AID 652054, 2013 | max response, negative = inhibition, %; in the data active means max response below about -50%; inconclusive means no clear call, values can overlap the other calls; further: on the % scale 0 is the no-effect control and ±100 the full control effect
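Cells expressing the human receptor were seeded at 1500 cells/well, incubated overnight at 37 degrees C in 5% CO2, then exposed to library compounds with dopamine controls for 90 minutes at 37 degrees C before luminescent detection.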
TDP1 cell CPT: qHTS for Inhibitors of human tyrosyl-DNA phosphodiesterase 1 (TDP1): qHTS in cells in presence of CPT | chicken DT40 Tdp1-/-;hTDP1 cells + 20 nM CPT, ATP luminescence, 48 h | Potency, µM (highest dose often 46.2 µM), without a hit: at the highest dose activity change, negative = growth inhibition, hits mostly inhibitors | 420,000 tested, 12% active; further: potency means the concentration at half of the fitted maximal effect; on the % scale 0 is the no-effect control and ±100 the full control effect; nearly all actives have a fitted effect of over 55% in size
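Chicken DT40 Tdp1-/- cells complemented with human TDP1, 400 cells/well, exposed to compounds plus 20 nM camptothecin for at least 48 h at 37 C; viability read as ATP content by CellTiter-Glo luminescence.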
Starred values were filed as active, the others as inactive; ? = inconclusive; · = no result given. Rows were chosen to be rich in hits. Some 21% of all compounds tested hit in one or more screens of this group. Unless noted, the call rests on the fitted dose curve; in most records, active means well fitted inhibition curve with a large enough effect; inconclusive means small, poorly fitted or top-dose-only effect; inactive means flat fitted curve, though single readings scatter.

SMILES | ClpP mod | IL-1B inflam inh | DRD3 agonist | DT40 TDP1 no CPT | D3 antag | TDP1 cell CPT
Cc1ccc(S(=O)(=O)CCC(=O)c2ccc(F)cc2)cc1 | -1% | -61* | 0 | 2.6µM* | -18 | 4.1µM*
O=C(Nc1ccccc1)C1CCCN(C(=O)c2ccc(Cl)cc2)C1 (stereo not drawn) | · | 0 | 1 | ? | 0 | ?
O=C1CC(c2ccco2)Sc2ccccc2N1 (stereo not drawn) | -1% | 36 | 4 | 3% | 16 | -13%
N#Cc1cccc(C(c2nnnn2C2CCCC2)N2CCCCCC2)c1 (stereo not drawn) | -4% | -18 | -4 | ? | -54* | ?
O=C(c1ccncc1)N1CCN(S(=O)(=O)c2ccc(OC(F)(F)F)cc2)CC1 | -1% | 2 | 1 | ? | 0 | -3%
Cc1ccc2c(c1)N(CC(=O)NCCCN1CCOCC1)C(=O)C(C(C)C)O2 (stereo not drawn) | -2% | -2 | -14 | -5% | ? | -10%
C[C@H](CO)N1C[C@H](C)[C@@H](CN(C)C(=O)Nc2ccc3c(c2)OCO3)Oc2ccc(NS(=O)(=O)c3cn(C)cn3)cc2C1=O | -7% | 29 | 10 | 0% | 12 | -2%
Cc1cccc(C)c1NC(=O)CN(Cc1ccccc1)Cc1ccccc1 | -1% | -1 | -6 | 21µM* | 15 | ?
CCO[C@H]1OC(C(=O)N2CCN(Cc3ccc4c(c3)OCO4)CC2)=C[C@@H](c2ccc(C(F)(F)F)cc2)[C@@H]1CCCO | 0% | -77* | 0 | 23µM* | -15 | 18µM*
CC(=O)Nc1ccc(C(=O)n2cnc3cc(C)c(C)cc32)cc1 | 1% | 24 | 9 | -110% | 0 | -114%
O=c1cc(CN2CCN(Cc3ccccc3)CC2)c2cc(O)ccc2o1 | 0% | 24 | -6 | ? | -14 | ?
Cc1nn(-c2ccccc2)c(C)c1/C=N/NC(=O)c1cccs1 | 25µM* | 13 | -8 | 15µM* | -3 | 9.2µM*
CCOc1ccc(S(=O)(=O)N2CCN(C(=O)c3ccco3)CC2)cc1 | 1% | 14 | 1 | -19% | -25 | -1%
COC(=O)C(Cc1c[nH]c2ccccc12)NC(=O)c1ccc2nc[nH]c2c1 (stereo not drawn) | -1% | -68* | 0 | 10% | 7 | 12%
Cc1ccc(-c2nc(CN(C)Cc3cccc4cnccc34)c(C)o2)s1 | -25% | -11 | 2 | 21µM* | -23 | ?
COc1ccc(CCC(=O)OCC(=O)Nc2ccccc2)cc1 | · | 5 | 5 | -16% | -4 | 9%
COc1ccc(-c2ccc3nnc(SCC(N)=O)n3n2)cc1 | · | -6 | 3 | 0% | -6 | -11%
CC1CCN(CC(O)COc2ccc(OCC(O)CN3CCC(C)CC3)cc2)CC1 (stereo not drawn) | 1% | 1 | -3 | ? | 45 | ?
COc1ccc(-n2c(=O)c(-c3ccc(Cl)cc3)nc3cncnc32)cc1 | · | · | · | -4% | · | 7%
Cc1ccccc1-c1nn(-c2ccccc2)cc1C(=O)NCC(c1ccco1)N1CCCC1 (stereo not drawn) | -1% | ? | -15 | 18µM* | 6 | 21µM*
CC1Cc2ccccc2N1C(=O)CSc1nnc(Cc2ccccc2)n1CCc1ccccc1 (stereo not drawn) | 1% | -6 | -14 | 23µM* | 1 | ?
Cc1ccc(C)c(NC(=S)N/N=C2\CCc3ccccc32)c1 | -2% | 78 | -1 | 21µM* | -28 | ?
CN1CCN(c2ncc3nc(-c4cccc(C#N)c4)c(=O)n(C[C@H]4CCCO4)c3n2)CC1 | · | · | · | -11% | · | ?
Cc1cccnc1NCC(O)COc1ccccc1 (stereo not drawn) | 28µM* | -1 | 0 | -13% | -10 | -1%
O=C(NCc1ccco1)c1ccc(OC2CCN(Cc3ccccn3)CC2)cc1 | -2% | ? | 1 | -3% | 7 | 2%
SMILES | ClpP mod | IL-1B inflam inh | DRD3 agonist | DT40 TDP1 no CPT | D3 antag | TDP1 cell CPT
Nc1[nH]c(C(=O)c2ccccc2)c(-c2ccc(F)cc2)c1C(=O)NCCc1c[nH]c2ccccc12 | -4% | ? | 7 | 23µM* | 18 | ?
COc1cc(/C=C(\C#N)c2nc3ccccc3[nH]2)cc(Br)c1OCc1ccccc1 | 0% | -18 | 17 | 21µM* | -3 | 18µM*
CCOC(=O)c1sc2nc(C)cc(C)c2c1N | 28µM* | 0 | 0 | -12% | 26 | 0%
COC(=O)c1ccc(NC(=O)c2ccc3c(c2)C(=O)N(C)C3=O)cc1 | 11µM* | 7 | 7 | -1% | 9 | 19%
COc1ccccc1NC(=O)CSc1oc(-c2ccco2)nc1S(=O)(=O)c1ccc(C)cc1 | 2% | · | -8 | ? | · | 23µM*
Cc1cc(OCC(=O)NCCc2cccc(F)c2)c2c(C)cc(=O)oc2c1 | 4% | 4 | 0 | 20% | -6 | 1%
Cc1cc(C(=O)N(Cc2nnc(-c3ccc(Cl)cc3)o2)C(C)C)c2ccccc2n1 | -11% | 0 | 4 | 15µM* | 3 | ?
Cc1cccc(N2CCCn3c2nc2c3c(=O)n(CCN3CCOCC3)c(=O)n2C)c1 | -14% | 24 | 1 | ? | -1 | 21µM*
C#CCOCCOCCOCCNc1nc(N2CCN(C(=O)[C@H](CCCCN)n3cc([C@@H](N)CC(C)C)nn3)CC2)nc(N2CCN(C(=O)[C@H](CCCCN)n3cc([C@@H](N)CC(C)C)nn3)CC2)n1 | 1% | 16 | -1 | -3% | 8 | -3%
COc1ccc2nc(SCC(=O)c3c(C)[nH]c4ccccc34)nc(C)c2c1 | -2% | · | 1 | -13% | · | 1%
CC(Nc1cccc([N+](=O)[O-])c1)C(=O)Nc1ccc(S(=O)(=O)N2CCCC2)cc1 (stereo not drawn) | -13% | ? | -2 | 15µM* | -6 | 15µM*
CC(C)Cn1c(N)c(C(=O)COC(=O)C2CCCCC2)c(=O)n(C)c1=O | -2% | 60 | 8 | 18µM* | -10 | 16µM*
Cc1nn(-c2ccc(F)cc2)c(-n2cccc2)c1C(=O)N1CCN(c2ccccc2F)CC1 | -2% | · | 3 | · | · | ·
Nc1c(C(=O)NCc2ccco2)c2nc3ccccc3nc2n1CCc1ccccc1F | 28µM* | -58* | 1 | ? | 93 | 16µM*
Cc1ccc(-n2nc(CN3CCOCC3)c(-c3ccccc3)c2N)cc1Cl | 1% | -2 | -16 | 21µM* | 15 | 29µM*

Source: PubChem
